Screens from PubChem.
CHRM1 antagonist: human M1 muscarinic receptor antagonists, primary screen, CHO-K1 cells, Fluo-8 calcium fluorescence, 1536-well; actives 1.3% (n = 360,000); inhibition, % at 3 µM; CHO-K1 hM1, ACh EC80 antagonist; AID 588852, 2011;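 active = percent inhibition above its own plate's cutoff, namely the mean of that plate's compound wells plus 3 SD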;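 note: peak over basal fluorescence ratio during 140 s after agonist addition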
Target sequence (P11229 whole entry, looked up): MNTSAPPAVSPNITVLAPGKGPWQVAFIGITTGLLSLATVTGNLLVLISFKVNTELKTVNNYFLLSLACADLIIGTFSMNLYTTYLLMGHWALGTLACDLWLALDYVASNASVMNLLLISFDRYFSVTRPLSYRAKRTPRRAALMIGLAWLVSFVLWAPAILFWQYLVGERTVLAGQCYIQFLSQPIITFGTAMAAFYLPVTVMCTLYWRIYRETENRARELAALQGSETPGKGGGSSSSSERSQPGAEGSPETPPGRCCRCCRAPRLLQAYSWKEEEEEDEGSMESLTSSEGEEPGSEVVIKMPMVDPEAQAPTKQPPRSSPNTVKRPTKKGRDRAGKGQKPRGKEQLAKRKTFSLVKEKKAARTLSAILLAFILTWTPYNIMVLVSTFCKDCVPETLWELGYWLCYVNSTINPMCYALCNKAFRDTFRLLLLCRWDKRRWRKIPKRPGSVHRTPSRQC
ATG4B inh: ATG4B protease inhibitors, primary screen, biochemical, fluorescence, uHTS | ATG4B cleavage of LC3-PLA2, NBD-HPC fluorescence, 1 h | inhibition, % at 8.33 µM | actives 0.51% (n = 340,000); in the data active = inhibition above about 40%
M1 PAM: human M1 muscarinic receptor positive allosteric modulators, primary screen, CHO-K1 cells, Fluo-8 calcium fluorescence, 1536-well | CHO-K1 hM1, ACh EC20; 0% = ACh EC20, 100% = maximal ACh | activation, % at 3 µM | actives 0.088% (n = 360,000) | AID 588819, 2011; in the data active = activation above about 19%, passing the limit was not always enough
Myeloid diff 2: induction of myeloid progenitor differentiation, primary screen, cell-based, flow cytometry, MLPCN library; calls only at 10 µM; AID 624256, 2012; actives 1% (n = 360,000); ER-HoxA9 myeloid progenitors, lysozyme-GFP differentiation;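 active = normalized GFP-positive differentiation at or above the plate's own cutoff, the solvent-only control mean plus 3 SD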;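 note: cells exposed to compound for four days before flow analysis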
CHRM1 agonist: human M1 muscarinic receptor agonists, primary screen, Fluo-8 calcium fluorescence, CHO-K1 cells, HTS. CHO-K1 hM1, agonist mode; 0% DMSO, 100% acetylcholine EC100. AID 588814, 2011. activation, % at 3 µM. actives 0.33% (n = 360,000). Muscarinic acetylcholine receptor M1 (Homo sapiens), P11229;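 active = activation above the run's mean compound activation plus 3 SD, cut at about 16% in these data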;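 note: peak over basal fluorescence ratio within a 140 s kinetic read after compound addition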
SKN-1 block: suppressors of acrylamide-induced Pgst-4::GFP reporter in worms, primary screen, SKN-1 inhibitor project, whole organism, uHTS, GFP/RFP fluorescence ratio, strain VP596; inhibition, % at 21.8 µM; actives 0.49% (n = 360,000); C. elegans VP596 Pgst-4::GFP/RFP ratio, 24 h;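 active = interference check ratio from 0.5 to 1.5 plus GFP to RFP signal ratio inhibition reaching or exceeding a fixed threshold, cut at about 30% in these data, passing the limit was not always enough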
A number is an active result; - = inactive; . = no result given; + = active, no number. Shown are actives, neighbours in structure and some others; about 3.5% of the full set was active somewhere.

SMILES	CHRM1 antagonist	ATG4B inh	M1 PAM	Myeloid diff 2	CHRM1 agonist	SKN-1 block
Cc1oc(-c2ccc(-c3ccccc3)cc2)nc1CN(C)C1CCOC1 (stereo not given)	-	-	-	-	-	65
O=C(Cn1ccc(=O)[nH]c1=O)c1ccc([N+](=O)[O-])o1	-	.	-	-	-	-
CCN(CC)C(C)C(=O)Nc1c2c(cc3c1CCC3)CCC2 (stereo not given)	-	-	-	+	-	-
CCOC(=O)c1ccc(N2Cc3ccccc3C2=N)cc1	69.6	-	-	-	-	-
Cc1cc2c3c([nH]c2cc1S(=O)(=O)NCc1ccc(CN2CCCCCC2)o1)CC(C)(C)CC3=O	52.3	-	-	-	-	-
COc1cc(-c2nnc(SCC(=O)N(Cc3ccccc3)C(C)(C)C)o2)cc(OC)c1OC	-	-	-	+	-	-
N/C(=N\OC(=O)c1ccc(Cl)c(Cl)c1)c1ccccn1	-	-	-	-	-	35
Cc1ccc(C)c(N2N=C(C(=O)OCc3nnc(-c4ccccc4Br)o3)CCC2=O)c1	-	.	-	-	-	-
CC(=O)c1ccc(NC(=O)c2ccc(S(=O)(=O)N3CCCC3)cc2)cc1	-	-	-	-	-	-
CCC(C)c1ccc(NC(=O)N2CCOCC2)cc1 (stereo not given)	-	-	-	-	-	-
FC(F)(F)c1ccc2c(c1)n(Cc1ccccc1)c1[n+]2CCCCC1	49	-	-	-	-	-
CC(OC(=O)Cc1c[nH]c2ccccc12)C(=O)N(C)c1ccccc1 (stereo not given)	-	-	-	-	-	-
CN1CCN(c2ccc([N+](=O)[O-])cc2C(=O)c2ccc(Br)cc2)CC1	21	-	-	-	-	-
Clc1ccc(OCc2nnnn2-c2ccccc2)cc1	-	-	-	-	-	-
CCOC(=O)C(=O)c1cn(C2OCC(OC(C)=O)C(OC(C)=O)C2OC(C)=O)c2ccccc12 (stereo not given)	-	-	-	-	-	-
O=C(CCn1c(=O)oc2ccccc21)Nc1cccc(Br)c1	-	-	-	-	-	-
O=C(/C=C/c1ccccn1)c1cc(Cl)cc(Cl)c1O	-	-	-	-	-	-
c1cncc(C2Nc3ccccc3-c3nc4ccccc4n32)c1 (stereo not given)	-	-	-	-	-	-
N#CC(C#N)=NNc1ccc([N+](=O)[O-])cc1	-	-	-	-	-	90
O=C(c1cc(C2CC2)nn1-c1ccccc1)N1CCN(S(=O)(=O)c2ccc(F)cc2)CC1	-	.	-	-	-	-
O=[N+]([O-])c1cccc(/C=N/Nc2ccccn2)c1	-	-	-	-	-	-
CCOC(=O)c1sc(=S)n(-c2ccccc2Cl)c1C	52	-	-	-	-	-
CSc1nc(N)nc(-c2cccs2)c1C#N	-	-	-	-	-	-
CCN(N=O)c1ccc(C=C2C=Cc3ccccc32)cc1	-	-	-	-	-	-
COc1cc(CN2CCc3c([nH]c4ccccc34)C2)cc(OC)c1	-	-	-	+	-	-
N#Cc1ccccc1OCC(=O)Nc1nnc(C2CC2)s1	-	-	-	-	-	-
NS(=O)(=O)c1ccc(CNS(=O)(=O)c2cc(C(=O)O)ccc2Cl)cc1	-	-	-	-	-	-
CC1Cc2ccccc2N1C(=S)Nc1ccc(S(N)(=O)=O)cc1 (stereo not given)	-	-	-	+	-	-
